Results as given in PubChem BioAssay (EPA / NIEHS).
Values joined by “and” are separate entries in the source; they are usually repeats but may differ in a detail not shown here. Equal values may be shown once. Records with an inconclusive call do not appear. Active and inactive are the calls of the source. Rule for the calls: active = hit-call score of the fitted dose curve at least 0.9, where 1 is the maximum; inconclusive = response in the unintended direction; inactive = score below 0.9.

Each molecule was assayed against human Phosphatase and Tensin Homolog (PTEN), PTEN (gene 5728) (UniProt P60484) (assay: NVS_ENZ_hPTEN: NovaScreen (NVS) Enzymatic Assay for human Phosphatase and Tensin Homolog (PTEN) (AID 2283203)).
Sequence of human Phosphatase and Tensin Homolog (PTEN), PTEN (gene 5728) (P60484 whole entry, looked up): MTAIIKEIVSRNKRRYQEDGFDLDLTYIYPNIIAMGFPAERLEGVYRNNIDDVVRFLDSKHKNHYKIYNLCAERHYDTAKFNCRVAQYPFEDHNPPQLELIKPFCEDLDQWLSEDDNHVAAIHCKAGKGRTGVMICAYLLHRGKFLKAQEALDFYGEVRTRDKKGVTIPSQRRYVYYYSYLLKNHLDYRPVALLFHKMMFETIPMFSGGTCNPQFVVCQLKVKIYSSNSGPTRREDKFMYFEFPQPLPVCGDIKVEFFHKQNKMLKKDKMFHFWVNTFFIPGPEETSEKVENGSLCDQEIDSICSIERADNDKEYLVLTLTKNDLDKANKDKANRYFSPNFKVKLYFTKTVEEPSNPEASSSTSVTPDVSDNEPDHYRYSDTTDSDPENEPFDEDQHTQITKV
How it was run: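 Cell-free recombinant human PTEN with fluorescent substrate; product separated by electrophoretic mobility shift and read by fluorescence 1 h after dosing. Primary screen in duplicate at 25 uM, actives followed in concentration series versus DMSO.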
With `N#CCc1ccc(Cl)cc1` the AC50 was 1.32 µM (active). In the case of `O=C(c1ccccc1)C(Cl)Cl`, the AC50 was 14.1 µM (active). In the case of `COC[C@H](C)N(C(=O)CCl)c1c(C)csc1C`, the outcome was “inactive”. With `CN(CCCC(=O)c1cccnc1)N=O` the AC50 was 0.00229 µM (active). For `COP(=S)(OC)Oc1cc(Cl)c(Cl)cc1Cl`, the outcome was “inactive”.

These molecules were tested against human Protein Tyrosine Phosphatase Non-receptor Type 9 (PTPN9), PTPN9 (gene 5780) (UniProt P43378) (assay: NVS_ENZ_hPTPN9: NovaScreen (NVS) Enzymatic Assay for human Protein Tyrosine Phosphatase Non-receptor Type 9 (PTPN9) (AID 2283209)).
Sequence of human Protein Tyrosine Phosphatase Non-receptor Type 9 (PTPN9), PTPN9 (gene 5780) (P43378 whole entry, looked up): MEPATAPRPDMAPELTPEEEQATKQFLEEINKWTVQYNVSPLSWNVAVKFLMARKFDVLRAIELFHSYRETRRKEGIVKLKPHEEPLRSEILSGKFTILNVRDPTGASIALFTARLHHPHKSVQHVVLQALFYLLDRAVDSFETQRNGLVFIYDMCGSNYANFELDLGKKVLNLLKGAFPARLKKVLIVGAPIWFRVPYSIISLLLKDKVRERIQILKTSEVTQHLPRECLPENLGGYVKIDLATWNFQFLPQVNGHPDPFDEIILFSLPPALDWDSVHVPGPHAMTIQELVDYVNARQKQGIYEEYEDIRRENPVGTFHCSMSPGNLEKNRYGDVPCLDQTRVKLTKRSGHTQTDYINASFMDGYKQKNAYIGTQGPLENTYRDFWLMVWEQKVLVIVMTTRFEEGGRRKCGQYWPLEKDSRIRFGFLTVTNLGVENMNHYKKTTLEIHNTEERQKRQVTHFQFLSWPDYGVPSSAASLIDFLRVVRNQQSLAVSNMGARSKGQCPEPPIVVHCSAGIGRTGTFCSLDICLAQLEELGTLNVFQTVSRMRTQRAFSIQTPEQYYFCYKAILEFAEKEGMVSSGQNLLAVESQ
How it was run: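 Sf9-expressed enzyme in a cell-free assay, fluorescence read 1.33 h after dosing with mobility-shift separation of substrate and product. Tested at 25 uM in duplicate, then up to 50 uM; signal loss versus DMSO.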
In the case of `COc1cc(-c2ccc(N)c(OC)c2)ccc1N`, the AC50 was 40.1 µM (active). In the case of `CC(=O)[O][Hg][c]1ccccc1`, the AC50 was 17 µM (active). With `CC(C)(C)CC(C)(C)c1ccc(O)cc1` the outcome was “inactive”.

Each molecule was assayed against human Protein Tyrosine Phosphatase Non-receptor Type 6 (PTPN6), PTPN6 (gene 5777) (UniProt P29350) (assay: NVS_ENZ_hPTPN6: NovaScreen (NVS) Enzymatic Assay for human Protein Tyrosine Phosphatase Non-receptor Type 6 (PTPN6) (AID 2283210)).
Sequence of human Protein Tyrosine Phosphatase Non-receptor Type 6 (PTPN6), PTPN6 (gene 5777) (P29350 whole entry, looked up): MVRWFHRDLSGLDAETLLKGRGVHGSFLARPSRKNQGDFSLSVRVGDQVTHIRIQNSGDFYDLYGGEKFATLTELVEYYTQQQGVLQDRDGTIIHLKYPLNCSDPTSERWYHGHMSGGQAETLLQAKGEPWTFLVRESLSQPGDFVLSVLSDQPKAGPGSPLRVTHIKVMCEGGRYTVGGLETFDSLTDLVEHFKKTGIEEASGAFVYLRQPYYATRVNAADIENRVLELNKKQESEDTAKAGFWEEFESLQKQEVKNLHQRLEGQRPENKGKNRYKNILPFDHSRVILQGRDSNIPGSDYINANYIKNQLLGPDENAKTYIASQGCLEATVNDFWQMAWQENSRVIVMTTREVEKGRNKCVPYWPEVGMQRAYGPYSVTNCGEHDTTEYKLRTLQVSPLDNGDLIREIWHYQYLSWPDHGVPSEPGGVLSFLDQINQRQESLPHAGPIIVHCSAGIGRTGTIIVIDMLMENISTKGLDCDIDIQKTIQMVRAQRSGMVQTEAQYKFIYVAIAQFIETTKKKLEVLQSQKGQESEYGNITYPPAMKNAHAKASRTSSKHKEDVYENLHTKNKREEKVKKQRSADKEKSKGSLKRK
How it was run: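 Cell-free assay with recombinant PTPN6 expressed in SF9 cells, fluorescent substrate, product separated from substrate by electrophoretic mobility shift; read 1.33 hours after dosing. Primary screen in duplicate at 25 uM, actives retested in concentration series; DMSO baseline.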
With `Cn1sc(Cl)cc1=O` the outcome was “inactive”. In the case of `CCOP(=S)(OCC)Oc1nc(Cl)c(Cl)cc1Cl`, the outcome was “inactive”. `CCOP(=S)(OCC)SCSP(=S)(OCC)OCC` was tested, and the outcome was “inactive”. With `O=C(O)C(Cl)(Cl)Cl` the outcome was “inactive”.

The molecules below were run against human Vascular Endothelial Growth Factor Receptor 1 (VEGFR1), FLT1 (gene 2321) (UniProt P17948) (assay: NVS_ENZ_hVEGFR1: NovaScreen (NVS) Enzymatic Assay for human Vascular Endothelial Growth Factor Receptor 1 (VEGFR1) (AID 2283226)).
Sequence of human Vascular Endothelial Growth Factor Receptor 1 (VEGFR1), FLT1 (gene 2321) (P17948 whole entry, looked up): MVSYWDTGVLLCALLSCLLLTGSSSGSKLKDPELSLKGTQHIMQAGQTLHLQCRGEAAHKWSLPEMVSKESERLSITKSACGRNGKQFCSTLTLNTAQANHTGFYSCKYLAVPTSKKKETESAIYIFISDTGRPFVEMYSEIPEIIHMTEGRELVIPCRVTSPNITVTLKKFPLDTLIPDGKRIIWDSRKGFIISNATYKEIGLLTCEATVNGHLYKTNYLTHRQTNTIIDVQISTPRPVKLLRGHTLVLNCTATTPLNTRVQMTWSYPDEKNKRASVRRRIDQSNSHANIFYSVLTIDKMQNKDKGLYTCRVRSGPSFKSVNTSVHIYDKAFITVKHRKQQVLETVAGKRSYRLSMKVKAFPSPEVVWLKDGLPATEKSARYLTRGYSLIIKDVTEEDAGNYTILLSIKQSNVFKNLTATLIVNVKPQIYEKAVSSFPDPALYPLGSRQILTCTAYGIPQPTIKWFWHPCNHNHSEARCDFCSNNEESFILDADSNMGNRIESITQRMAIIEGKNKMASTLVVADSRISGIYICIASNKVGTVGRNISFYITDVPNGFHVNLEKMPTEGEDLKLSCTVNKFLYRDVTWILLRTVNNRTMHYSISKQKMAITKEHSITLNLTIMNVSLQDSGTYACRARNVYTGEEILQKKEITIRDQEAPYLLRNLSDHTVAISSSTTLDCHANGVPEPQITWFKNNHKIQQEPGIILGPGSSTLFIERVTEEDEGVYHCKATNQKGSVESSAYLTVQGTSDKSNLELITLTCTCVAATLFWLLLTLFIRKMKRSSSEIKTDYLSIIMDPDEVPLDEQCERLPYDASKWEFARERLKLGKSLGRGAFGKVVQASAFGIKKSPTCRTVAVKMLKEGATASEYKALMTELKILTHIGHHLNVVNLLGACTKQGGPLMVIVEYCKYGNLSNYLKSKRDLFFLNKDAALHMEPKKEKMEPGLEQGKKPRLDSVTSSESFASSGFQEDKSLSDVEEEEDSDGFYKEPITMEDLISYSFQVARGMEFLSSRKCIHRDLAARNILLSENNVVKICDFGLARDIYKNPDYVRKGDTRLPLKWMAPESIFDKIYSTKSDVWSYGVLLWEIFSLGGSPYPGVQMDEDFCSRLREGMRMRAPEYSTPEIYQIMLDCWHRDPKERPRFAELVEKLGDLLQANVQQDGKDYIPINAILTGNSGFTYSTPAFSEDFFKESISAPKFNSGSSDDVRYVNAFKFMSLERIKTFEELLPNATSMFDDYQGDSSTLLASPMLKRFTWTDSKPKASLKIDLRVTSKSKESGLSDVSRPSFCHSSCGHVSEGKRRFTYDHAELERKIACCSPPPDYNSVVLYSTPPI
How it was run: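 Cell-free assay of recombinant human VEGFR1 kinase with substrate, measured 1 h after dosing; fluorescence with electrophoretic mobility-shift separation of substrate and product, referenced to DMSO; primary screen at 25 uM in duplicate, actives then run in concentration series.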
For `CCOP(=S)(OCC)Oc1ccc(S(C)=O)cc1` (configuration not stated), the outcome was “inactive”. `Nc1ncc([N+](=O)[O-])s1` was tested, and the AC50 was 40.4 µM (active). With `CC(=O)[O][Hg][c]1ccccc1` the outcome was “inactive”. `COP(=S)(OC)Oc1cc(Cl)c(Cl)cc1Cl` was tested, and the outcome was “inactive”.

The molecules below were run against rabbit Imidazoline 2 Central (I2C), CKB (gene 100009085) (UniProt P00567) (assay: NVS_ENZ_rabI2C: NovaScreen (NVS) Enzymatic Assay for rabbit Imidazoline 2 Central (I2C) (AID 2283228)).
Sequence of rabbit Imidazoline 2 Central (I2C), CKB (gene 100009085) (P00567 whole entry, looked up): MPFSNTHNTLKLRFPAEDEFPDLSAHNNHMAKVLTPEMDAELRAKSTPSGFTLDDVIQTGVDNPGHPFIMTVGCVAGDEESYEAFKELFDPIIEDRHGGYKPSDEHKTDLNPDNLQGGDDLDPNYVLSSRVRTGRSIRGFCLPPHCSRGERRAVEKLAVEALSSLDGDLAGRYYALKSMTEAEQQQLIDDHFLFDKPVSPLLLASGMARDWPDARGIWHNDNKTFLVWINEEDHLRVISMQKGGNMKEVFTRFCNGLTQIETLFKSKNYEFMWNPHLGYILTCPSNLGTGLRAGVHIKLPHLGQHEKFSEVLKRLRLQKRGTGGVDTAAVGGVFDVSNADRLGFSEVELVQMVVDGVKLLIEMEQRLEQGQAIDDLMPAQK
How it was run: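 Rabbit brain membranes, cell-free; readout by filter-based scintillation counting 1.5 hours after dosing, loss of signal vs DMSO. Initial duplicate test at 25 uM, then concentration-response with 50 uM top concentration.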
`CCN1CCC2(CC1)COc1cc3c(cc12)N(C(=O)c1ccc(-c2ccc(-c4nnc(C)o4)cc2C)cc1)CC3` was tested, and the outcome was “inactive”. With `COc1cc(-c2ccc(N)c(OC)c2)ccc1N` the AC50 was 10.4 µM (active) and 18.1 µM (active). For `CCC(=O)C(CC(C)N(C)C)(c1ccccc1)c1ccccc1` (configuration not stated), the AC50 was 3.37 µM (active).

Each molecule was assayed against human Vascular Endothelial Growth Factor Receptor 2 (VEGFR2), KDR (gene 3791) (UniProt P35968) (assay: NVS_ENZ_hVEGFR2: NovaScreen (NVS) Enzymatic Assay for human Vascular Endothelial Growth Factor Receptor 2 (VEGFR2) (AID 2283230)).
Sequence of human Vascular Endothelial Growth Factor Receptor 2 (VEGFR2), KDR (gene 3791) (P35968 whole entry, looked up): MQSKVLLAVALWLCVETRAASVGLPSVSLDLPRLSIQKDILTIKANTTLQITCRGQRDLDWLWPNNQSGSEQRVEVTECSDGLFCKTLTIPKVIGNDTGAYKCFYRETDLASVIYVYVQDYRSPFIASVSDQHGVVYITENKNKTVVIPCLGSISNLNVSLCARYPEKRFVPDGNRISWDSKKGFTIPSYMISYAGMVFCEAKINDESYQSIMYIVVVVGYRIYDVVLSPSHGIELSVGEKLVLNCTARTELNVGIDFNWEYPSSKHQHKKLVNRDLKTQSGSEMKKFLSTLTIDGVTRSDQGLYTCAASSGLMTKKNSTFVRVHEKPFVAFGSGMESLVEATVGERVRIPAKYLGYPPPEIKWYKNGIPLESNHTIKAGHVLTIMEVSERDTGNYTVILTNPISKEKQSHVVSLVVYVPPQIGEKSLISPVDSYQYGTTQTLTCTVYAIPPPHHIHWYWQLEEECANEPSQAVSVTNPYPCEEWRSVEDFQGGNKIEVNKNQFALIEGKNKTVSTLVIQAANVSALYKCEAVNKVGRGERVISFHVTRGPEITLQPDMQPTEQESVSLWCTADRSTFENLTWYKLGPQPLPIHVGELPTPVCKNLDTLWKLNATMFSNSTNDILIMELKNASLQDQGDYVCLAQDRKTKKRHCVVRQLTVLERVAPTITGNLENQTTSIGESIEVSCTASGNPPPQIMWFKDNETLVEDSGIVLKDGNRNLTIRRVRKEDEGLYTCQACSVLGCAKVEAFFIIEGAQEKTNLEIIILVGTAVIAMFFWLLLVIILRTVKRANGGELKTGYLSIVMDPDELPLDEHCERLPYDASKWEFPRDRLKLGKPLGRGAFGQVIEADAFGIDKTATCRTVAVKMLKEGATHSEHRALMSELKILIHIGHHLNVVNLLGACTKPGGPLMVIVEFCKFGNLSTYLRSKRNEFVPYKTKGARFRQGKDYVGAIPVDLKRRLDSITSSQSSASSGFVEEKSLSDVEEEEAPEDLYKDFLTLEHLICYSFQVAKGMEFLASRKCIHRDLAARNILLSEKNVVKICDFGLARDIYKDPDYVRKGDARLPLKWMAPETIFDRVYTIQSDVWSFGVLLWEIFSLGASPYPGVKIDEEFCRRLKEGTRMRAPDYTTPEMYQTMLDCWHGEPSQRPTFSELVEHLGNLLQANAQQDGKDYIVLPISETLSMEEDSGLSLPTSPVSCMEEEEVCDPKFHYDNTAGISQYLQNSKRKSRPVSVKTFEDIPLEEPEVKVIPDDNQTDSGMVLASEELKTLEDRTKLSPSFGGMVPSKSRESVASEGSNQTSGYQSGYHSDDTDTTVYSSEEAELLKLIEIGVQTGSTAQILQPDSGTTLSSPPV
How it was run: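 Cell-free recombinant VEGFR2 kinase, fluorescent substrate with electrophoretic mobility-shift separation; read 1 h after dosing. Screened at 25 uM in duplicate, hits to concentration-response up to 50 uM; loss-of-signal versus DMSO.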
`COP(=S)(OC)Oc1ccc(Sc2ccc(OP(=S)(OC)OC)cc2)cc1` was tested, and the outcome was “inactive”. With `CCCCCCCCc1ccc(O)cc1` the outcome was “inactive”. For `CCC(C)(C)c1ccc(O)c(C(C)(C)CC)c1`, the outcome was “inactive”. With `O=C1C2(Cl)C3(Cl)C4(Cl)C(Cl)(Cl)C5(Cl)C3(Cl)C1(Cl)C5(Cl)C24Cl` (configuration not stated) the outcome was “inactive”. With `O=C(Nc1ccc2[nH]ccc2c1)c1cc2cc(F)ccc2n1Cc1cccc(F)c1` the outcome was “inactive”. In the case of `CC(=O)[O][Hg][c]1ccccc1`, the outcome was “inactive”. For `CC(C)(C)CC(C)(C)c1ccc(O)cc1`, the outcome was “inactive”. `CC(C)(c1ccccc1)c1ccc(O)c(C(C)(C)c2ccccc2)c1` was tested, and the outcome was “inactive”.
